{
  "source": "the supplement of paper PMC8728848",
  "binders": {"B1": {"name": "Epa1-NP (Candida glabrata), Q6VBJ0 (protein)", "chain": "MILNPALFLNKCVCIYTTLILLLLTNGGYATSSNDISLASKDPTTFPLGCSPDITTPKKGLSMELYSYDFRKKGSYPCWDAAYLDPNYPRTGYKSHRLLAKVDGVTGNINFYYHATKGCTPQLGHLPASYNYPKPLTMTNFTMLLYGYFRPKVTGFHTFTISADDLLFVNFGAGNAFDCCRRDSSADHFGNYQAYAIWGSKTAKDELTVHLDAGVYYPIRLFYNNREYDGALSFTFKTESNENTVSDFSEYFFSLDDTEEGCPGLISYDSSCASVKTSKIIGIDYHTETPNENLVPITKTIYHLGIPCTGTTTTPLCGSGFYDPLANKCVTINTSSTSSVTKTTSHTTSKEVSFHSSISSQKTLIPKSIPSPYGPIKSQSIPTEMETSSEISSSEYAFSDVISTPSHSPYTKKHSSLNSSSYTSTVIHSLTSYSISQGIFSTSLSEQNITSKSSTDKFSTATSMSNNITQSSIIISQFSTNNENYTTTSMHTSSDKISTETLNNSISTTTSILFSNSSTILKNNTTIISSDKDTHYHPVNPTIVCSTNKTEIICASITQPSISNSNNHWSSSVLKFNSTTVRSTLPSSAGSNETSINVPFSSSTESNTSTSSTSTSNSKMVRSTLPSSAGSNETSISVPFSSSTESNTSTSSTSTSNSKMVRSTLPSSAGSNETSINVPFSSSTESNTSTSSTSTSNSKTVRSTPFSSAGIIMTSLSQRNNKSASSYASSNSKCYNTADSCRKVHSTPSYLLTSSYTSEGVDYDCSLVSTKLKINDTNCVNNKHTTKSCLKTSVTTTIPTLEIKTARKSSSNTIGLHSYPTSSPNKSISSAPIIGYISSFKTIKTASPSYQTSDLTTITTITSLNNPGSTAVENTHESNDKSRKTSSNDISSKHSVIKETKDAVESSNKSHQTNTLKCSSIIIASSSHNSYESLGGTTLTLTLSKVYSPQNNDTLPFLEISEVNPSRTVLPESSKMMQYLTSTEERNKTARNTIATNIVSISTFHFEGEGNAIRMGYTQLLLMLIGIIVMNIGT"}},
  "assay_in_all_cases": "glycan array binding signal (z-score within array); higher = stronger binding",
  "conditions_in_all_cases": "glycan notation: IUPAC condensed, linker removed",
  "key": {"[1]": {"biological_target": "Gal(b1-4)GlcNAc(b1-6)[Gal(b1-3)]GlcNAc", "method_in_brief": "(§1)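 From the Consortium for Functional Glycomics database, 3228 arrays were curated, keeping only those whose protein sequence was available. Binding is given as a within-array Z-score averaged across arrays sharing a protein sequence and across linkers. Negative Z-scores can be read as non-binding.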"}, "[2]": {"biological_target": "Gal3S(b1-3)[Fuc(a1-4)]GlcNAc", "method_in_brief": "as §1"}, "[3]": {"biological_target": "GalNAc(a1-3)Fuc(a1-2)Gal(b1-4)GlcNAc(b1-3)[GalNAc(a1-3)Fuc(a1-2)Gal(b1-4)GlcNAc(b1-6)]GalNAc", "method_in_brief": "as §1"}, "GalNAc(a1-3)GalNAc": {"biological_target": "GalNAc(a1-3)GalNAc", "method_in_brief": "as §1"}, "[4]": {"biological_target": "GalNAc(b1-3)Gal(a1-4)Gal(b1-4)GlcNAc", "method_in_brief": "as §1"}, "GalNAc(b1-3)GalNAc": {"biological_target": "GalNAc(b1-3)GalNAc", "method_in_brief": "as §1"}, "GalNAc(b1-4)Gal(b1-4)Glc": {"biological_target": "GalNAc(b1-4)Gal(b1-4)Glc", "method_in_brief": "as §1"}, "[5]": {"biological_target": "GalNAc(b1-4)GlcNAc(b1-3)GalNAc(b1-4)GlcNAc", "method_in_brief": "as §1"}, "GalNAc3S(b1-4)GlcNAc3S": {"biological_target": "GalNAc3S(b1-4)GlcNAc3S", "method_in_brief": "as §1"}, "Glc(a1-6)Glc(a1-6)Glc": {"biological_target": "Glc(a1-6)Glc(a1-6)Glc", "method_in_brief": "as §1"}, "[6]": {"biological_target": "GlcNAc(a1-3)Gal(b1-4)GlcNAc", "method_in_brief": "as §1"}, "[7]": {"biological_target": "GlcNAc(a1-4)Gal(b1-4)GlcNAc(b1-3)Gal(b1-4)GlcNAc", "method_in_brief": "as §1"}, "[8]": {"biological_target": "GlcNAc(b1-2)[GlcNAc(b1-4)]Man(a1-3)[GlcNAc(b1-4)][GlcNAc(b1-2)[GlcNAc(b1-6)]Man(a1-6)]Man(b1-4)GlcNAc(b1-4)[Fuc(a1-6)]GlcNAc", "method_in_brief": "as §1"}, "[9]": {"biological_target": "GlcNAc(b1-3)Gal(b1-4)GlcNAc(b1-3)Gal(b1-4)GlcNAc(b1-2)[GlcNAc(b1-3)Gal(b1-4)GlcNAc(b1-3)Gal(b1-4)GlcNAc(b1-6)]Man(a1-6)[GlcNAc(b1-3)Gal(b1-4)GlcNAc(b1-3)Gal(b1-4)GlcNAc(b1-2)Man(a1-3)]Man(b1-4)GlcNAc(b1-4)[Fuc(a1-6)]GlcNAc", "method_in_brief": "as §1"}, "[10]": {"biological_target": "GlcNAc(b1-3)Gal(b1-4)GlcNAc(b1-3)GalNAc", "method_in_brief": "as §1"}, "[11]": {"biological_target": "GlcNAc(b1-3)[GlcNAc(b1-6)]GalNAc", "method_in_brief": "as §1"}, "[12]": {"biological_target": "GlcNAc(b1-4)GlcNAc(b1-4)GlcNAc(b1-4)GlcNAc(b1-4)GlcNAc(b1-4)GlcNAc", "method_in_brief": "as §1"}, "[13]": {"biological_target": "Man(a1-3)[Man(a1-6)]Man(b1-4)GlcNAc(b1-4)GlcNAc", "method_in_brief": "as §1"}, "[14]": {"biological_target": "Neu5Ac(a2-3)Gal(b1-4)GlcNAc(b1-2)[Neu5Ac(a2-3)Gal(b1-4)GlcNAc(b1-4)]Man(a1-3)[GlcNAc(b1-4)][Neu5Ac(a2-3)Gal(b1-4)GlcNAc(b1-4)Man(a1-6)]Man(b1-4)GlcNAc(b1-4)GlcNAc", "method_in_brief": "as §1"}, "[15]": {"biological_target": "Neu5Ac(a2-3)Gal(b1-4)GlcNAc(b1-3)Gal(b1-4)GlcNAc(b1-3)GalNAc", "method_in_brief": "as §1"}, "[16]": {"biological_target": "Neu5Ac(a2-3)GalNAc(b1-4)GlcNAc", "method_in_brief": "as §1"}, "Neu5Ac(a2-6)Gal": {"biological_target": "Neu5Ac(a2-6)Gal", "method_in_brief": "as §1"}, "[17]": {"biological_target": "Neu5Ac(a2-6)Gal(b1-4)GlcNAc(b1-2)Man(a1-3)[GlcNAc(b1-2)Man(b1-4)GlcNAc(b1-2)Man(a1-6)]Man(b1-4)GlcNAc(b1-4)GlcNAc", "method_in_brief": "as §1"}, "[18]": {"biological_target": "Neu5Ac(a2-6)Gal(b1-4)GlcNAc6S", "method_in_brief": "as §1"}, "[19]": {"biological_target": "Neu5Ac(a2-6)GlcNAc(b1-4)GlcNAc", "method_in_brief": "as §1"}, "[20]": {"biological_target": "Neu5Gc(a2-3)Gal(b1-3)GlcNAc", "method_in_brief": "as §1"}, "Neu5Gc(a2-3)Gal(b1-4)Glc": {"biological_target": "Neu5Gc(a2-3)Gal(b1-4)Glc", "method_in_brief": "as §1"}, "[21]": {"biological_target": "Neu5Gc(a2-8)Neu5Ac(a2-3)Gal(b1-4)GlcNAc", "method_in_brief": "as §1"}, "[22]": {"biological_target": "Neu5Gc(a2-8)Neu5Gc(a2-3)Gal(b1-4)GlcNAc", "method_in_brief": "as §1"}},
  "note": "The sample as a whole holds a higher share of the strongest signals than the screen did.",
  "data": [
    {"binder": "B1", "values": [
      {"measurement": "glycan array binding signal (z-score)", "setting": "[1]", "result": 2.48},
      {"measurement": "glycan array binding signal (z-score)", "setting": "[2]", "result": -0.293},
      {"measurement": "glycan array binding signal (z-score)", "setting": "[3]", "result": -0.254},
      {"measurement": "glycan array binding signal (z-score)", "setting": "GalNAc(a1-3)GalNAc", "result": -0.306},
      {"measurement": "glycan array binding signal (z-score)", "setting": "[4]", "result": -0.325},
      {"measurement": "glycan array binding signal (z-score)", "setting": "GalNAc(b1-3)GalNAc", "result": -0.293},
      {"measurement": "glycan array binding signal (z-score)", "setting": "GalNAc(b1-4)Gal(b1-4)Glc", "result": -0.286},
      {"measurement": "glycan array binding signal (z-score)", "setting": "[5]", "result": -0.291},
      {"measurement": "glycan array binding signal (z-score)", "setting": "GalNAc3S(b1-4)GlcNAc3S", "result": -0.283},
      {"measurement": "glycan array binding signal (z-score)", "setting": "Glc(a1-6)Glc(a1-6)Glc", "result": -0.338},
      {"measurement": "glycan array binding signal (z-score)", "setting": "[6]", "result": -0.317},
      {"measurement": "glycan array binding signal (z-score)", "setting": "[7]", "result": -0.217},
      {"measurement": "glycan array binding signal (z-score)", "setting": "[8]", "result": -0.285},
      {"measurement": "glycan array binding signal (z-score)", "setting": "[9]", "result": -0.27},
      {"measurement": "glycan array binding signal (z-score)", "setting": "[10]", "result": -0.287},
      {"measurement": "glycan array binding signal (z-score)", "setting": "[11]", "result": -0.284},
      {"measurement": "glycan array binding signal (z-score)", "setting": "[12]", "result": -0.319},
      {"measurement": "glycan array binding signal (z-score)", "setting": "[13]", "result": -0.374},
      {"measurement": "glycan array binding signal (z-score)", "setting": "[14]", "result": -0.295},
      {"measurement": "glycan array binding signal (z-score)", "setting": "[15]", "result": -0.291},
      {"measurement": "glycan array binding signal (z-score)", "setting": "[16]", "result": -0.338},
      {"measurement": "glycan array binding signal (z-score)", "setting": "Neu5Ac(a2-6)Gal", "result": -0.276},
      {"measurement": "glycan array binding signal (z-score)", "setting": "[17]", "result": -0.296},
      {"measurement": "glycan array binding signal (z-score)", "setting": "[18]", "result": -0.31},
      {"measurement": "glycan array binding signal (z-score)", "setting": "[19]", "result": -0.281},
      {"measurement": "glycan array binding signal (z-score)", "setting": "[20]", "result": -0.348},
      {"measurement": "glycan array binding signal (z-score)", "setting": "Neu5Gc(a2-3)Gal(b1-4)Glc", "result": -0.308},
      {"measurement": "glycan array binding signal (z-score)", "setting": "[21]", "result": -0.286},
      {"measurement": "glycan array binding signal (z-score)", "setting": "[22]", "result": -0.286}
    ]}
  ]
}
